For 39 compounds, Potency results are on record in PubChem BioAssay (NCATS).

Each structure is given as a SMILES string. Records with an inconclusive call do not appear. A call without a number means that no potency is given here. Activity calls are given as the source filed them. The call rests on the fitted dose curve.

The test deals with Atrial natriuretic peptide receptor 1 (Homo sapiens) (UniProt P16066). As to the kind of experiment: Natriuretic polypeptide receptor (hNpr1) antagonism - Pilot CMLD screen (AID 1347052).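 Further: HEK293 cells with hNpr1 stimulated by hNppA peptide at 0.1 nM; cGMP level read as GloSensor luciferase luminescence after agonist stimulation.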 Conditions: HEK293 hNpr1 GloSensor cGMP luminescence, ANP-stimulated; series mostly up to 9.22 µM.
Atrial natriuretic peptide receptor 1 (Homo sapiens), sequence (P16066 whole entry, looked up): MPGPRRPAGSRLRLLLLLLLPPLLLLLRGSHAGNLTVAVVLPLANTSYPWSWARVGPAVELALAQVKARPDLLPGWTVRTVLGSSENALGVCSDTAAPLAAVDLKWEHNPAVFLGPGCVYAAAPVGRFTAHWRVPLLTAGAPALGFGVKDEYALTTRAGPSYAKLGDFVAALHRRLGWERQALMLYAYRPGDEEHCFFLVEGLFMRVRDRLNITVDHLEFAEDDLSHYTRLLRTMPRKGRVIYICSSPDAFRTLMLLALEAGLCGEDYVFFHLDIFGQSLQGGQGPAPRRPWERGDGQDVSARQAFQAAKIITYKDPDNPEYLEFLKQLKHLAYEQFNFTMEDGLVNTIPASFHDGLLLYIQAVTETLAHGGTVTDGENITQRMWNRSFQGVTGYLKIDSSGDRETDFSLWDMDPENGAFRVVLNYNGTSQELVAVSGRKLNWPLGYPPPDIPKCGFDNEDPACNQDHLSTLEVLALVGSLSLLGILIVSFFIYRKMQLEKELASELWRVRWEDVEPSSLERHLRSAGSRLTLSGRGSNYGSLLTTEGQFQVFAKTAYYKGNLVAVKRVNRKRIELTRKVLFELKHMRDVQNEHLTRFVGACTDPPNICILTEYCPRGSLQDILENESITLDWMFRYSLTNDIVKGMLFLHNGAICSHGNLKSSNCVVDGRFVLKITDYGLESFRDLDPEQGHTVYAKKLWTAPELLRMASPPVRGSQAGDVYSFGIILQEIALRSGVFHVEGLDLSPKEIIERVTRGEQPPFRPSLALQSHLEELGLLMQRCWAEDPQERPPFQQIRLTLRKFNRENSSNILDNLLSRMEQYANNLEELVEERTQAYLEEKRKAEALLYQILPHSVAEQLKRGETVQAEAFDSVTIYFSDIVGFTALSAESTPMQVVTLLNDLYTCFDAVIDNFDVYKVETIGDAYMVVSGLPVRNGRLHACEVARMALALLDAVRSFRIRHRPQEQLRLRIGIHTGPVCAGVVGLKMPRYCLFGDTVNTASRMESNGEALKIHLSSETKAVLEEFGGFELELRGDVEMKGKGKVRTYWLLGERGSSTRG
For `CC(CCN1CCCc2nc(C)c(C)cc21)=NO[C@H](C)CN1CCCc2nc(C)c(C)cc21`, the Potency entry was “inactive”.
For the compound `Cc1ccccc1Nc1oc(-c2ccccc2)nc1-c1cccs1`, the Potency result is “inactive”.
Regarding `COC(=O)CC1OC1[C@H](C)[C@@H](OC)C(C)C` (some centres undefined), the Potency entry was “inactive”.
The value for `COC(=O)C1=C(C)N(Cc2ccccc2)C(=NCCc2cccs2)NC1c1cccc(C(F)(F)F)c1` (centres undefined) was “inactive”.
Consider `C[C@@H]1CC2=CCCC2[C@]2(O1)C(=O)N(Cc1ccc(F)cc1)c1cccc(Br)c12` (some centres undefined), for which the Potency result was “inactive”.
On to `COc1ccc(-c2nc(-c3ccccc3)c(NCc3ccccc3)o2)cc1`, for which the Potency result is “inactive”.
As for `Oc1c(CN2CCOCC2)cc2c(c1-c1c(O)c(CN3CCOCC3)cc3c1CCCC3)CCCC2`, the entry is “inactive”; as for `CC(C)=NO[C@@H](C)CN1CCCc2nc(C)c(C)cc21`, “inactive”; as for `CC(CCN1CCCc2nc(C)c(C)cc21)=NO[C@H](C)c1cn([C@H](CO)Cc2ccccc2)nn1`, “inactive”.
In the case of `N#Cc1ccc2c(c1)C[C@]1(CCCCN3C(=O)c4ccccc4C3=O)OC3=C(C(=O)OC4(CCCCC4)C3)[C@H]2O1`, the Potency result is “inactive”.
Take `CCN1C(=NCc2cccc(Cl)c2)NC(c2cccc(C(F)(F)F)c2)C(C(=O)OC)=C1C` (centres undefined): the Potency result was “inactive”.
For `CC=C(C)[C@H](O)C[Si](C)(C)c1ccccc1`, the Potency entry is “inactive”.
In the case of `O=S(=O)(CCc1ccccc1)c1nnnn1C1CCCCC1`, the Potency result was “inactive”.
As for `CC[C@@]12C=C(C=Cc3ccccc3)[C@](CC)(C1)[C@H](c1ccccc1)CC2=O`, the entry is “inactive”; as for `CCc1cc2c(nc1CC)CCN(CCC(C)=NO[C@@H](C)CN1CCCc3nc(C)c(C)cc31)C2`, “inactive”; as for `c1ccc(-c2nc(-c3cccs3)c(NC3CCCCC3)o2)cc1`, “inactive”.
In the case of `COC(=O)c1ccc(CN2C(=O)[C@@]3(CC(C)=CC[C@@H](COc4ccccc4)O3)c3ccccc32)cc1`, the Potency entry was “inactive”.
Take `Cc1cc(C)cc(-c2cc3c(c(-c4c(O)c(-c5cc(C)cc(C)c5)cc5c4CCCC5)c2O)CCCC3)c1`: the Potency result is “inactive”.
The value for `CCOC(=O)CN1C(=O)[C@@]2(CC(C)=CC[C@@H](COc3ccccc3)O2)c2c(Br)cccc21` was “inactive”; that for `CN1c2ccccc2[C@@]2(O)C(=O)[C@@]1(C)[C@H]1Cc3ccccc3[C@H]12` was “inactive”; that for `C[C@@H]1C[C@H]2[C@@H](Cc3ccccc3)C(=O)N3[C@@H](C[C@@H](C)[C@@H]3c3ccccc3)[C@@H](Cc3ccccc3)C(=O)N2[C@H]1c1ccccc1` was “inactive”.
On to `COC(=O)C1=C(C)N(Cc2ccccc2)C(=NCC(C)C)NC1c1cccc(C(F)(F)F)c1` (centres undefined), for which the Potency result was “inactive”.
With `COc1cccc([C@H]2Oc3ccc(OC)cc3C(=NO[C@@H](C)CN3CCCCc4nc(C)c(C)cc43)[C@H]2O)c1`, the Potency entry was “inactive”.
The value for `C#CCN1C(=O)[C@]2(O[C@H](COc3ccccc3)CC3=C2CCC3)c2ccccc21` was “inactive”.
As for `COc1ccc([C@]23Cc4ccccc4[C@H](O2)C2=C(CC4(CCCCC4)OC2=O)O3)cc1`, the entry is “inactive”; as for `CC(CCN1CCCc2nc(C)c(C)cc21)=NO[C@@H](C)CN1CCCCc2nc(C)c(C)cc21`, “inactive”.
As for `CCN1C(=NCCc2cccs2)N[C@@H](CCc2ccccc2)[C@H](C(=O)NCCc2cccs2)[C@H]1C`, the entry is “inactive”; as for `CC(C)=CCCC(C)=CCN1C(=O)[C@@]2(CC(C)=CC[C@@H](C)O2)c2c(Br)cccc21`, “inactive”.
As to `FC(F)(F)c1ccc(-c2nc(-c3ccccc3)oc2NCc2ccccc2)cc1`, the Potency entry was “inactive”.
The value for `COC1=C(C(=O)c2ccccc2)C(=O)[C@@]2(CC=C(C)C)C[C@H](C(=O)OCC(F)(F)F)C(C)(C)[C@@]1(CC=C(C)C)C2=O` was “inactive”; that for `CC1=CC[C@@H](COc2ccccc2)O[C@@]2(C1)C(=O)N(Cc1ccc(F)cc1)c1cccc(Br)c12` was “inactive”; that for `COc1ccc([C@@H](NC(=O)C(F)(F)F)C2CCCC=C2c2ccccc2)cc1OC` (some centres undefined) was “inactive”.
As for `COCOc1ccc(Br)cc1C(=O)C=Cc1ccc2c(c1)OCO2`, the entry is “inactive”; as for `CC1=CC[C@@H](COc2ccccc2)O[C@@]2(C1)C(=O)N(Cc1ccc(Br)cc1)c1cccc(Br)c12`, “inactive”; as for `COC(=O)C1=C(C(=O)OC)[C@@H]2N(C)c3ccccc3[C@@]23C[C@@H](CO)N(C(=O)Nc2ccc(C(F)(F)F)cc2)C3=N1`, “inactive”.
The value for `CC1=CC[C@@H](COc2ccccc2)O[C@@]2(C1)C(=O)N(Cc1ccccc1C(F)(F)F)c1cccc(Br)c12` was “inactive”.
For `CC(C)(C)Nc1oc(-c2ccccc2)nc1-c1cccc2ccccc12`, the Potency result was “inactive”.
For the compound `COC(=O)N1C(C=Cc2ccc3c(c2)OCO3)=Cc2ccccc2C1CC(C)=O` (centres undefined), the Potency result is “inactive”.
Turning to `Cc1ccccc1Nc1oc(-c2ccccc2)nc1-c1cccc2ccccc12`, the Potency result was “inactive”.
